In PubChem BioAssay AID588590 (National Center for Advancing Translational Sciences (NCATS), 2011):
Where “and” joins values, the source holds several entries; their conditions need not be identical. Equal entries are not always repeated. Hit rate of the full screen: of about 390,000 compounds, about 4,000 (1%) were called active. Roughly 7% stayed inconclusive and do not appear here. The call rests on the fitted dose curve; in most records, active means well fitted inhibition curve with a large enough effect; inconclusive means small, poorly fitted or top-dose-only effect, or another doubt; inactive means no such curve, though single readings can be large or run the other way. This excerpt belongs to a sample that is enriched for actives. Some compounds were tested as several samples or in several runs, with calls that do not always agree.

target: DNA polymerase iota (Homo sapiens) (UniProt Q9UNA4); experiment: qHTS for Inhibitors of Polymerase Iota; settings: Pol iota fluorescent replication assay, 10 min; series mostly up to 115 µM; activity, negative = inhibition: at the top concentration
Method in brief: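 Pol iota at 10 nM preincubated 15 min with compounds at room temperature; reaction started with fluorescent substrate, 50 nM final. Fluorescence read kinetically at 0 and 10 min; buffer-only wells as negative control.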
Potency means the concentration at half of the fitted maximal effect.

DNA polymerase iota (Homo sapiens), sequence (Q9UNA4 whole entry, looked up): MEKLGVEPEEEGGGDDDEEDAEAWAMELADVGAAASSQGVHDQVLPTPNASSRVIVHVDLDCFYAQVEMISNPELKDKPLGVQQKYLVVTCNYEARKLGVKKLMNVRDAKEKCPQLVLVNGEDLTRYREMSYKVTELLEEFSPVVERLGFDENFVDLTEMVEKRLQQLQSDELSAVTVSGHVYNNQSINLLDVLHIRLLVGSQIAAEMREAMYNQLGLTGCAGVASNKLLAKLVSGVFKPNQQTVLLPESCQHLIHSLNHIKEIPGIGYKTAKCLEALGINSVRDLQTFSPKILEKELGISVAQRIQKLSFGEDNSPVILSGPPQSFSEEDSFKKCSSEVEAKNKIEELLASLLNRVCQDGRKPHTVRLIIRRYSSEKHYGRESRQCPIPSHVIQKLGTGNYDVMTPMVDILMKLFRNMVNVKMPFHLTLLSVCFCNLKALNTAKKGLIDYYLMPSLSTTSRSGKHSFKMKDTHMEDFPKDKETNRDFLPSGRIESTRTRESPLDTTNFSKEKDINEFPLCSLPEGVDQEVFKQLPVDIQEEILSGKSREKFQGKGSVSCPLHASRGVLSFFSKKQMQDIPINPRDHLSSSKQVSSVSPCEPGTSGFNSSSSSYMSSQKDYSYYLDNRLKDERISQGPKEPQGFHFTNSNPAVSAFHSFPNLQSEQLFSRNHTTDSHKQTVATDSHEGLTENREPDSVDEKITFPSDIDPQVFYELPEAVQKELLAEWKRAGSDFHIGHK

| Structure (SMILES) | activity, negative = inhibition | Potency |
| --- | --- | --- |
| CCC(Sc1nnc(-c2ccc(OC)cc2)c(-c2ccc(OC)cc2)n1)C(=O)NC1CCCCC1 (centres undefined) | 9.48% (inactive) |  |
| Cc1cccc(-n2ncc(C(=O)N3CCN(c4ccc(Cl)cc4)CC3)c2C2CCN(C(=O)OC(C)(C)C)CC2)c1 | 16.7% (inactive) |  |
| COC(=O)c1ccccc1NC(=O)Cn1c(=O)cc(C)c2c(C)nn(-c3cccc(Cl)c3C)c21 | 34.6% (inactive) |  |
| O=C1NN(c2ccccc2)C(=O)/C1=C/c1ccc(-c2cccc(C(=O)O)c2)o1 |  | 8.91 µM (active) |
| Cc1ccc(Cc2c(C)nc3nc(SCC(=O)NCCN4CCOCC4)nn3c2C)cc1 | 6.43% (inactive) |  |
| COc1ccc(CC(=O)n2nc(-c3cccnc3)nc2N)cc1 | 18.7% (inactive) |  |
| CC(C)(C)C(=O)OCc1nc(-c2ccc(O)c(O)c2)cs1 |  | 31.6 µM (active) |
| COc1ccc(CNC(=O)COC(=O)c2ccc(C)c(S(=O)(=O)N3CCOCC3)c2)cc1OC | 33.4% (inactive) |  |
| CC1CCC(N2CC(=O)N(CCC3=CCCCC3)C(c3ccc(F)cc3)C2=O)CC1 (centres undefined) | -7.19% (inactive) |  |
| O=C(COc1ccccc1)Nc1ccc(C(=O)N2CCCC2)cc1 |  | 89.1 µM (active) |
| COc1ccc(-c2cc(-c3ccccc3)nc3c2COc2ccc(Cl)cc2-3)cc1 | 16.9% (inactive) |  |
| CS(=O)(=O)N(CC(=O)NCc1ccco1)c1ccc2c(c1)OCO2 |  | 70.8 µM (active) |
| OC[C@H]1O[C@@H](n2cnc3c(NC4CCCC4)ncnc32)[C@H](O)[C@H]1O | -2.79% [at 58.9 µM] (inactive) |  |
| CC1CCCCN1S(=O)(=O)c1ccc(F)c(C(=O)Nc2ccccc2C(F)(F)F)c1 (centres undefined) | 13.6% (inactive) |  |
| CNc1ccc(-c2nc(-c3ccco3)no2)cc1[N+](=O)[O-] | 13.5% (inactive) |  |
| COc1ccc(/C=C/C(=O)c2cc(Br)ccc(=O)c2O)cc1 |  | 2.51 µM (active) |
| O=C(NC1CC(=O)N(c2ccccc2)C1)c1ccco1 (centres undefined) | 18.3% (inactive) |  |
| COc1ccc(Cl)cc1C(=O)NNC(=S)NC(=O)/C=C/c1ccco1 | 16.2% (inactive) |  |
| CCC(=O)N1CCc2cc(Br)cc(S(=O)(=O)CCC(=O)NCCc3ccc(OC)c(OC)c3)c21 | 14.3% (inactive) |  |
| CC(C)NC(=O)C1CCC(Cn2c(=O)c3sccc3n(Cc3ccc(F)cc3)c2=O)CC1 (centres undefined) | -3.5% (inactive) |  |
| COc1cc2nc(Cl)nc(NC3CC3)c2cc1OC | 17.8% (inactive) |  |
| O=C1CCCC(O)=C1N=Nc1ccc(S(=O)(=O)N2CCOCC2)cc1 |  | 35.5 µM (active) |
| CCC(=O)N1CCc2cc(Br)cc(S(=O)(=O)CCC(=O)N3CCN(c4ccc(F)cc4)CC3)c21 | 15.6% (inactive) |  |
| COc1ccc(NC(=O)CN2C(=O)C(c3ccccc3)=NC23CCCCCC3)cc1OC |  | inactive |
| Cc1ccc(Nc2c(-c3ccc(C)cc3)nc3cnccn23)cc1 | 9.48% (inactive) |  |

| Structure (SMILES) | activity, negative = inhibition | Potency |
| --- | --- | --- |
| CCOc1ccc(C(=O)/C=C/c2cn(CC(O)CN3CCCCCC3)c3ccccc23)cc1 (centres undefined) | -23.7% (inactive) |  |
| CCCOC(=O)c1c(NC(=O)c2cc3nc(-c4ccc(OC)cc4)cc(C(F)(F)F)n3n2)sc2c1CCCC2 | -29% (inactive) |  |
| O=C1C(Cl)=C(Oc2ccccc2)C(=O)c2ccccc21 |  | 1.78 µM (active) |
| CC(C)(C)n1ncc2c(=O)n(Cc3ccc(Cl)cc3)cnc21 |  | inactive and 10 µM (active) |
| COc1cc2[nH]c(C)c(CCN3CCN(c4ccccc4)CC3)c2cc1OC | 14.1% (inactive) |  |
| O=C(Cc1cccs1)Nc1ccc([N+](=O)[O-])cc1 | -7.17% (inactive) |  |
| COc1ccc(CNC(=O)CCC(=O)Nc2nnc(C(C)C)s2)cc1 | 39.1% (inactive) |  |
| Cc1cccc(-c2nnc(SC(C)C(=O)Nc3ccccc3)n2C)c1 (centres undefined) | 3.47% (inactive) |  |
| O=C(NCCc1ccccn1)c1ccc(COc2ccccc2)o1 | 11.1% (inactive) |  |
| Cc1ccc(C(=O)OCC(=O)N2CC(C)CC(C)C2)cc1S(=O)(=O)N1CCCCC1 (centres undefined) | 50.2% (inactive) |  |
| COc1ccc(CNC(=O)Cn2nnc(-c3ccc(S(C)(=O)=O)cc3)n2)cc1 | -14.7% (inactive) |  |
| CCOc1ccc(CNCCSc2nnnn2C)cc1 | -4.68% (inactive) |  |
| CCCCNC(=O)c1c[nH]c2ccc(S(=O)(=O)Nc3ccc(OCC)cc3)cc2c1=O | -18.8% (inactive) |  |
| CCCCNC(=O)Cn1c(SCc2cccc(Cl)c2)nc2ccncc21 | 24.8% (inactive) |  |
| CCc1cccc(-n2nnc(-c3nsc(NC(=O)c4ccc(C)cc4)n3)c2C)c1 | 10.3% (inactive) |  |
| CC1(C)C=Cc2c(ccc(C(=O)/C=C/c3ccccc3)c2O)O1 | -5.38% (inactive) |  |
| CN(C)C1=C2C=CC=CC2/C(=C2/C=Cc3ccccc32)C=C1 (centres undefined) | 48.7% (inactive) |  |
| CCc1cccc(C)c1Nc1c(-c2ccc(N(C)C)cc2)nc2ncccn12 | 7.92% (inactive) |  |
| CN(C)C(CNC(=O)CCCOc1ccccc1)c1ccco1 (centres undefined) | 33% (inactive) |  |
| CN(C)c1ccc(/C=C/c2c3ccccc3nc3ccccc23)cc1 | -2.85% (inactive) |  |
| Cc1[nH]n(-c2ccc([N+](=O)[O-])cc2)c(=O)c1C=NCCN1CCN(C(=O)c2ccccc2F)CC1 | 2.23% (inactive) |  |
| O=C(O)CSCC(=O)Nc1ccc(C(F)(F)F)cc1 | 47.7% (inactive) |  |
| COc1ccccc1OC(C)C(=O)Nc1ccc(S(=O)(=O)Nc2nccs2)cc1 (centres undefined) | 76.1% (inactive) |  |
| CCc1nnc(NC(=O)c2ccc(S(=O)(=O)NC3CCCCC3)cc2)s1 | 4.68% (inactive) |  |
| O=C(NC1=CC(=O)c2ccccc2C1=O)c1ccccc1 |  | 3.55 µM (active) |

| Structure (SMILES) | activity, negative = inhibition | Potency |
| --- | --- | --- |
| CCc1ccc(NC(=O)Cn2nnc(C(=O)NCc3ccc4c(c3)OCO4)c2N)cc1 | -19.8% (inactive) |  |
| Cc1ccc(NC(=O)COc2ccc(/C=N\NC(=O)c3cccnc3)cc2)cc1C |  | 22.4 µM (active) |
| CCC(=O)Nc1ccc(C(=O)NNC(=O)c2ccc(Cl)cc2)cc1 | 15% (inactive) |  |
| Cc1cc(/C=N/NC(=O)CC2(C)OCCO2)c(C)n1-c1ccc(Cl)c(Cl)c1 | 3.54% (inactive) |  |
| C[N+]1(CC(=O)c2cccs2)CCOCC1 | 14.8% (inactive) |  |
| Cc1ccc(-c2nn(-c3ccccc3)cc2/C=C2\SC(=S)N(CCCCCC(=O)O)C2=O)o1 |  | 89.1 µM (active) |
| O=c1nc2s/c(=C\c3ccco3)c(=O)n2nc1Cc1ccccc1 |  | 7.94 µM (active) |
| CCOc1ccccc1NC(=O)Cn1nnc(C(=O)Nc2ccc(C)c(C)c2)c1N | -19.8% (inactive) |  |
| CC1=NN(c2ccc(Cl)c(C(=O)O)c2)C(=O)/C1=C/c1ccc(-c2ccccc2[N+](=O)[O-])o1 |  | 1.41 µM (active) |
| COc1ccccc1OCC(=O)OCc1cc(-c2ccco2)on1 | -2.3% (inactive) |  |
| CCc1ccc(NC(=O)CN2C(=O)CCSc3ccc(S(=O)(=O)N4CCCC4)cc32)cc1 | 8.35% (inactive) |  |
| CCc1ccccc1NC(=O)Cn1c(=O)n(-c2cccc(C)c2)c(=O)c2c1c1cc(OC)ccc1n2C | 13.1% (inactive) |  |
| CCOc1ccc(N=C2SC(C(=O)O)CC(=O)N2C)cc1 (centres undefined) | 16.4% (inactive) |  |
| CC1CCC2(CC1)N=C(c1ccccc1)C(=O)N2CC(=O)Nc1ccc(F)c(Cl)c1 (centres undefined) | 16.3% (inactive) |  |
| COC1=C(N2CCOCC2)C(=O)c2ccccc2C1=O |  | 14.1 µM (active) |
| Cc1ccc(/C=N/NC(=S)NC2CCCCC2)o1 | 19.1% (inactive) |  |
| CC(C)(C)C1CCC(NC(=O)c2cnn3c2NC(=C2CC2)C=C3C(F)F)CC1 (centres undefined) | -18.2% (inactive) |  |
| CCN1CCN(CCCNC(=O)c2cnn(-c3ccc(C)cc3C)c2C2CCN(C(=O)OC(C)(C)C)CC2)CC1 | 28.9% (inactive) |  |
| COc1ccc(Cn2c(O)c(/C=C3/C=CC=N3)c(=O)[nH]c2=O)cc1 | -9.71% (inactive) |  |
| Oc1cc(O)c2c(c1)OC(c1ccc(O)c(O)c1)C(O)C2 (centres undefined) |  | 79.4 µM (active) |
| Cc1c(NC(=O)C(C)(C)C)cccc1-c1nc2ccccc2s1 | 11.4% (inactive) |  |
| COc1cc(NC(=O)CSc2nc3nc(C)c(Cc4ccc(C)cc4)c(C)n3n2)cc(OC)c1OC | 14.9% (inactive) |  |
| Cc1nc2ccc(S(=O)(=O)NC(C(=O)NCc3ccccc3Cl)C(C)C)cc2s1 (centres undefined) | 66.7% (inactive) |  |
| COc1cc(Nc2nc(-c3ccc(OC)c(OC)c3)nc3ccccc23)cc(OC)c1 | 6.46% (inactive) |  |
| COc1cc(/C=C/C(=O)OCC(=O)NC2CC2)cc(OC)c1OC | -18% (inactive) |  |

| Structure (SMILES) | activity, negative = inhibition | Potency |
| --- | --- | --- |
| CCc1ccc(N2CC(C(=O)N3CCCCCC3)CC2=O)cc1 (centres undefined) | -6.39% (inactive) |  |
| CO[C@H]1O[C@@H]2O[C@@]3(C)CC[C@@H]4[C@@H](C)CC[C@@H]([C@H]1C)[C@@]24OO3 | 3.25% (inactive) |  |
| COc1cccc(N=C2SC(C(=O)Nc3cccc(Cl)c3)CC(=O)N2C)c1 (centres undefined) | -6.41% (inactive) |  |
| CC(C)CNC(=O)COC(=O)/C=C/c1ccco1 | -29.3% (inactive) |  |
| CCc1nnc(NC(=O)C2CCCN2S(=O)(=O)c2ccccc2)s1 (centres undefined) | -7.41% (inactive) |  |
| Cc1ccc(C)c(N2CCN(Cc3nnc(-c4ccccc4)o3)CC2)c1 | 20.8% (inactive) |  |
| COC(=O)c1ccc(NC(=O)c2cccc3c2C(=O)N(C2CCCCC2)C3)cc1 | 42.3% (inactive) |  |
| CCCOc1ccc(Cn2c(O)cc(=O)[nH]c2=O)cc1 |  | 22.4 µM (active) |
| Cc1ccsc1C(=O)NCCc1ccco1 |  | 39.8 µM (active) |
| O=C(NCCc1ccc(Cl)cc1)c1ccc2c(c1)N(Cc1ccc(F)cc1)C(=O)CS2 | -20.5% (inactive) |  |
| CC(C)C(=O)Nc1c2c(nn1-c1ccccc1)CSC2 | 10.4% (inactive) |  |
| O=C(NCCCO)C(=O)Nc1c2c(nn1-c1ccccc1)CSC2 | 10.5% (inactive) |  |
| O=C(Cc1ccccc1)Nc1sc2c(c1C(=O)Nc1ccc(Br)cc1)CCC2 | 16.3% (inactive) |  |
| COc1ccc(NC(=O)c2ccc3oc(=O)c(S(=O)(=O)c4ccc(F)cc4)cc3c2)c(OC)c1 | 18.3% (inactive) |  |
| CN=C1SC(C(=O)O)CC(=O)N1C (centres undefined) |  | 89.1 µM (active) |
| COc1ccc(NC(=O)C2CCCN(S(=O)(=O)c3cccc4nonc34)C2)cc1Cl (centres undefined) | -4.75% (inactive) |  |
| Cc1ccc2ncc(C(=O)Nc3ccc(OC(F)(F)F)cc3)c(=O)n2c1 | -26.3% (inactive) |  |
| CCOc1ccccc1NC(=O)CCn1cnnn1 | 12.4% (inactive) |  |
| CCOc1ccccc1N(CC)C(=O)Nc1cn(C)c(=O)c2ccccc12 | 28.1% (inactive) |  |
| Cc1ccc(-n2c(=O)c3cccnc3n2CC(=O)NCc2ccc(F)cc2)cc1C | 22.8% (inactive) |  |
| COc1cccc(Cn2c(SCc3ccc(C(=O)N4CCCCC4)cc3)nc3ccncc32)c1 | 3.02% (inactive) |  |
| CC1CCCN(S(=O)(=O)c2ccc3[nH]c(=O)cc(C(=O)NCCc4ccc(Cl)cc4)c3c2)C1 (centres undefined) | 4.12% (inactive) |  |
| CCc1cccc(CC)c1NC(=O)Cn1c(=O)c(-c2cc(C)ccc2NC(C)=O)nc2ccccc21 | 0.919% (inactive) |  |
| Cc1cccc(NC(=O)c2nnn(CC(=O)Nc3ccc(C(C)C)cc3)c2N)c1C | 27.1% (inactive) |  |
